Results filed as inconclusive are left out. Activity calls are given as the source filed them.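 The calls were made as follows, unless noted: active = RAM network inhibition above 8.4% in each of two replicates, 3 SD over the compound average; inconclusive = above 8.4% inhibition in only one replicate; inactive = 8.4% inhibition or less in each replicate.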
Key:
[1] = Her2 expression decrease, cell viability multiplex – SKBR3 breast tumor cells, AlphaScreen, ATP viability, primary screen (AID 461;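 active = Her2 level under about 52% in both replicate screens, with viability over 70% of control, limit read from the data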;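 as to Her2 level: lower value means less Her2 protein in the cells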;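 as to viability: percent of carrier control wells set as 100% viability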); details: SKBR3 Her2 protein level, 18-24 h, measured here: SKBR3 viability, ATP luminescence, at 10 µM
[2] = molecular target: Receptor tyrosine-protein kinase erbB-2 (Homo sapiens) (UniProt P04626); assay: as above; details: 18-24 h, at 10 µM, stronger effect = lower value
Sequence of Receptor tyrosine-protein kinase erbB-2 (Homo sapiens) (P04626 whole entry, looked up): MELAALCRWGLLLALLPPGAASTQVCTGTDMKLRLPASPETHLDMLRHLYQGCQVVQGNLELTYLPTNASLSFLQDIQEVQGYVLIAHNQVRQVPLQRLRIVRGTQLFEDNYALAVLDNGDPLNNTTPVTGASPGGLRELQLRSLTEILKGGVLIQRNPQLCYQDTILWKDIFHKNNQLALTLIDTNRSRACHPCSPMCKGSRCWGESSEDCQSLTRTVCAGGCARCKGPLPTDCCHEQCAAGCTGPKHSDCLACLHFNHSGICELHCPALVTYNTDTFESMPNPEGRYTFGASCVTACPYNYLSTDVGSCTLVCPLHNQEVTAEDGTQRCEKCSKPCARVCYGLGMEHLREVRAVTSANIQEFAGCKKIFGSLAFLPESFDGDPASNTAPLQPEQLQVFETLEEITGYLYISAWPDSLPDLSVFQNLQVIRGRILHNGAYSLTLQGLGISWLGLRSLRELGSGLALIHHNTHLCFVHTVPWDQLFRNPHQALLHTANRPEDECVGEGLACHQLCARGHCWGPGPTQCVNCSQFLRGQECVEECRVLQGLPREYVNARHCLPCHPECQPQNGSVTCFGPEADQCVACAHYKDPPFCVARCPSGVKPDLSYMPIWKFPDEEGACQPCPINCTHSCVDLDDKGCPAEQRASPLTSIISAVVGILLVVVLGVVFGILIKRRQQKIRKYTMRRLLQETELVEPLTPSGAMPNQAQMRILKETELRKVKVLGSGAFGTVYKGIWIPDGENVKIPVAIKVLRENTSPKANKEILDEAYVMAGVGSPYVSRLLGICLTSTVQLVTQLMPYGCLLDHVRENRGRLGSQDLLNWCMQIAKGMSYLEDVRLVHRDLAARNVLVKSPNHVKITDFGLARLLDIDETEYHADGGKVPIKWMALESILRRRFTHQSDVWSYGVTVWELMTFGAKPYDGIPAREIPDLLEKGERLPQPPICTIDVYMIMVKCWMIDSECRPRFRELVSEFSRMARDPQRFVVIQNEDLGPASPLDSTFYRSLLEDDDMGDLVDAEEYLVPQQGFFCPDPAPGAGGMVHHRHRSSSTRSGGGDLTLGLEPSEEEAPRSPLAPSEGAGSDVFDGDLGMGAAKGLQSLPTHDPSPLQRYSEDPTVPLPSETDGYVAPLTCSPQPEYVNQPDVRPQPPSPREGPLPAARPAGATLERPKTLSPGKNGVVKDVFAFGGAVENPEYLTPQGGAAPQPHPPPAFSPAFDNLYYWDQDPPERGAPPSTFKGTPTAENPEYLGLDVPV

[3] = reduced viability of SK-BR-3 breast cancer cells – cell-based, 24 h, human, pilot screen (AID 572;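 active = viability at or below 10% of carrier control in both of two separate runs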;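 also: compound exposure lasted between 18 and 24 h rather than exactly 24 h; 100% = carrier-treated control wells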); details: SK-BR-3 viability, CellTiter-Glo luminescence, at 10 µM, stronger effect = lower value
[4] = HUVEC growth inhibition – cell-based, human, primary screen (AID 575;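 active = viability at or below 30% in both replicate assays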;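 also: 100% = median of untreated cell wells with 0.1% DMSO on each plate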); details: HUVEC proliferation, CellTiter-Glo luminescence, 72 h; at 10 µM; stronger effect = lower value
[5] = H69AR cell proliferation blockers – human, duplicate replicates, primary screen (AID 580;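 active = viability at or under a set limit in both replicates, limit being median viability minus 3 SD, cut at about 48% in these data, passing the limit was not always enough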;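 also: 100% = mean luminescence of untreated wells and 0% = no signal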); details: H69AR lung tumor cells viability, ATP luminescence, 72 h; at 10 µM; stronger effect = lower value
[6] = MRP1 drug-resistance reversers in H69AR cells – cell-based, doxorubicin co-treatment, pilot screen (AID 601;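 active = viability loss from added drug above about 55%, and viability with drug at most 40%, in both replicates, limit read from the data, passing the limit was not always enough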); details: CellTiter-Glo, 72 h, at 10 µM; for differential viability (reversal): stronger effect = higher value
[7] = yeast transport mutant growth inhibition pilot in 384-well plates, post-Golgi transport modulator project (AID 636; in the data active = inhibition above about 31%); details: absorbance 615 nm, about 18 h, stronger effect = higher value
[8] = growth suppression of yeast trafficking mutant, preliminary HTS, modulators of trafficking downstream of Golgi apparatus project, 1536-format plate, OD 615 nm (AID 637; in the data active = inhibition above about 30%); details: yeast transport mutant growth, absorbance 615 nm, 18 h; stronger effect = higher value
[9] = S. cerevisiae growth inhibition in permissive medium (OD615), pilot counter-assay for S. cerevisiae lifespan shortening project, permissive growth control (AID 705;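 active = growth inhibition above 25% in both replicates, a cutoff set 3 SD above the mean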); details: OD615, 24 h, at 10 µM, stronger effect = higher value
[10] = S. cerevisiae growth inhibition in restrictive medium, OD615, pilot screen, restrictive growth control, yeast lifespan reduction project (AID 706;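 active = growth inhibition above a set limit, 3 SD over mean compound inhibition, in both replicates, cut at about 43% in these data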;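 also: modified DeaD lifespan yeast strain shifted to restrictive glucose medium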); details: OD615, 48 h, at 10 µM, stronger effect = higher value
[11] = doxorubicin toxicity protection in MRP-1 cells – H69AR cells, CellTiter-Glo, duplicate, MRP-1 activator project, pilot screen (AID 807;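 active = viability increase at or above a cutoff of the median across tested compounds plus 3 SD, cut at about 8.5% in these data, passing the limit was not always enough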;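 also: compound pretreatment 18-22 h then 72 h combined with doxorubicin; 0% = doxorubicin alone and 100% = vehicle without doxorubicin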); details: H69AR viability with doxorubicin, CellTiter-Glo luminescence; at 10 µM; stronger effect = higher value
[12] = viability of HCT116 without oncogenic beta-catenin – human colon tumor cells, pilot screen (AID 823;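 active = cell viability at or below a set limit in both duplicate runs, the limit being the all-compound median minus 4 SD, cut at about 23% in these data, passing the limit was not always enough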;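 also: 0% = wells killed by 20 µM Hyamine and 100% = untreated DMSO cell wells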); details: HCT116 beta-catenin knockout viability, CellTiter-Glo, 60 h; at 10 µM; stronger effect = lower value
[13] = viability of PTEN-null HCT116 cells – cell-based, HCT116 clonal line, CellTiter-Glo, pilot screen (AID 824;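 active = viability at or below 27.92% in each of two runs, the all-compound median minus 4 SD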;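 also: 0% = 20 µM Hyamine control and 100% = vehicle cell control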); details: HCT116 PTEN-deleted viability, 60 h, at 10 µM, stronger effect = lower value
[14] = RAM pathway blockade in budding yeast – dse1pr::URA3 reporter, 5-FOA selection, pilot screen (AID 869;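 active = inhibition over a set limit, the all-compound mean plus 3 SD, in both replicate runs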;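 also: 0% = DMSO wells with no growth and 100% = 10 µM 1-NA-PP1 with full growth; RAM network block rescues cells from 5-FOA so hits raise OD615 growth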); details: S. cerevisiae dse1pr::URA3 5-FOA growth, OD615, 2 d; at 10 µM; stronger effect = higher value; strain carries analog-sensitive mutant Cbk1 kinase
[15] = RAM signaling pathway blockade in yeast – S. cerevisiae, Pdr1DBD-CYC8 efflux-inhibited sensitized strain, primary screen (AID 1298);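 also: 0% = DMSO untreated cells without growth and 100% = 10 µM 1-NA-PP1 full growth; higher means more yeast growth rescued from 5-FOA killing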; details: S. cerevisiae cbk1-as DSE1-URA3 strain, 5-FOA growth OD615, 2 d; at 50 µM; stronger effect = higher value
[16] = H69AR cells + 2 uM doxorubicin, measured here: viability with 2 uM doxorubicin, stronger effect = lower value
[17] = H69AR cells, compound alone cytotoxicity

COc1ccc(OC)c(S(=O)(=O)N2CCN(c3c(C)cccc3C)CC2)c1
83.4%: viability [6, 16]
100%: viability [1]
inactive: Her2 level [2] 86% | viability [3] 100% | viability [4] 79.5% | viability [5] 86.9% | differential viability (reversal) ([6]; H69AR cells + 2 uM doxorubicin) 3.56% | inhibition [7] -8.53% | inhibition [8] 2.33% | growth inhibition [9] 0.405% | growth inhibition [10] 6.42% | viability increase [11] -2.38% | viability [12] 68% | viability [13] 82.5% | inhibition [14] 1.79% | RAM network inhibition [15] 6.46%
86.9%: viability [6, 17]

CCOC(=O)Nc1ccc2c(c1)N(C(=O)OCCN(C)C)c1ccccc1CC2
inactive: Her2 level [2] 100% | viability [3] 94.5% | viability [4] 77.5% | viability [5] 90.2% | differential viability (reversal) ([6]; H69AR cells + 2 uM doxorubicin) 12.4% | inhibition [7] -7.07% | inhibition [8] -9.02% | growth inhibition [9] -10.3% | growth inhibition [10] -0.265% | viability increase [11] -4.23% | viability [12] 73.5% | viability [13] 78.8% | inhibition [14] 1.89% | RAM network inhibition [15] 2.2%
94.5%: viability [1]
77.7%: viability [6, 16]
90.2%: viability [6, 17]

CCOC(=O)N1CCC(NC(=O)c2cc3c(=O)n(C)c4ccccc4c3n2C)CC1
73.1%: viability [6, 17]
77.3%: viability [6, 16]
inactive: Her2 level [2] 94% | viability [3] 88% | viability [4] 71.3% | viability [5] 73.1% | differential viability (reversal) ([6]; H69AR cells + 2 uM doxorubicin) -4.2% | inhibition [7] -2.67% | inhibition [8] -1.17% | growth inhibition [9] -11.7% | growth inhibition [10] -13% | viability increase [11] -3.46% | viability [12] 80.2% | viability [13] 84.5% | inhibition [14] 2.96% | RAM network inhibition [15] 9.59%
88%: viability [1]

CCCCCn1c(CCNC(=O)CCC)nc2ccccc21
82.4%: viability [6, 16]
96.5%: viability [1]
87.4%: viability [6, 17]
inactive: Her2 level [2] 102% | viability [3] 96.5% | viability [4] 79.6% | viability [5] 87.4% | differential viability (reversal) ([6]; H69AR cells + 2 uM doxorubicin) 5.08% | inhibition [7] -4.67% | inhibition [8] 1.17% | growth inhibition [9] -0.135% | growth inhibition [10] -11.5% | viability increase [11] -1.41% | viability [12] 94% | viability [13] 87.2% | inhibition [14] 1.89% | RAM network inhibition [15] 2.6%

Reference: PubChem BioAssay
